# Measured values as given in PubChem BioAssay AID1159580 (chemical genetic matrix, 2015).
# Out of some 5,500 compounds screened, about 2,000 (36%) were called active. About 18% were inconclusive and are not listed. The list shows a part of the results. Values without a mark were called inactive. No stated cut-off is given here; in the data, active means normalized growth mostly below about 0.91 (no sharp cut-off); inconclusive means no clear call, values can overlap the other calls; inactive means mostly above about 0.92.
# Experiment: chemical genetic growth profiling, strain panel (AID 1159580);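 further: tested at 20 µM; growth read once vehicle control cultures reached saturation at 30 °C; 1 = growth at the plate median or of vehicle wells; lower values mean less growth of the strain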
# Conditions: growth OD
structure (smiles),measurement,setting,value
CCCCOC(=O)c1ccccc1C(=O)OCCCC,normalized growth,"S. cerevisiae deletion strains, locus YJR066W, strain TOR1, active compounds read low",0.92
same,normalized growth,"S. cerevisiae deletion strains, locus YJR075W, strain HOC1, active compounds read low",0.991
same,normalized growth,"S. cerevisiae deletion strains, locus YKL009W, strain mrt4, active compounds read low",0.941
same,normalized growth,"S. cerevisiae deletion strains, locus YKL068W, active compounds read low",0.977
same,normalized growth,"S. cerevisiae deletion strains, locus YKL085W, strain MDH1 (second series), active compounds read low",0.984
same,normalized growth,"S. cerevisiae deletion strains, locus YKL085W, strain MDH1, active compounds read low",0.984
same,normalized growth,"S. cerevisiae deletion strains, locus YKL160W, strain elf1, active compounds read low",0.985
same,normalized growth,"S. cerevisiae deletion strains, locus YKL190W, strain CNB1, active compounds read low",0.972
same,normalized growth,"S. cerevisiae deletion strains, locus YKR001C, strain vps1, active compounds read low",0.983
same,normalized growth,"S. cerevisiae deletion strains, locus YKR026C, strain gcn3, active compounds read low",0.986
same,normalized growth,"S. cerevisiae deletion strains, locus YKR091W, strain srl3, active compounds read low",0.982
same,normalized growth,"S. cerevisiae deletion strains, locus YLL001W, strain dnm1, active compounds read low",0.987
same,normalized growth,"S. cerevisiae deletion strains, locus YLL026W, active compounds read low",0.982
same,normalized growth,"S. cerevisiae deletion strains, locus YLL041C, strain sdh2, active compounds read low",0.975
same,normalized growth,"S. cerevisiae deletion strains, locus YLR027C, strain aat2, active compounds read low",0.974
same,normalized growth,"S. cerevisiae deletion strains, locus YLR039C, strain RIC1, active compounds read low",0.941
same,normalized growth,"S. cerevisiae deletion strains, locus YLR058C, strain SHM2, active compounds read low",0.968
same,normalized growth,"S. cerevisiae deletion strains, locus YLR102C, strain apc9, active compounds read low",0.982
same,normalized growth,"S. cerevisiae deletion strains, locus YLR113W, strain HOG1, active compounds read low",0.89
same,normalized growth,"S. cerevisiae deletion strains, locus YLR221C, strain rsa3, active compounds read low",0.957
same,normalized growth,"S. cerevisiae deletion strains, locus YLR258W, strain gsy2, active compounds read low",0.974
same,normalized growth,"S. cerevisiae deletion strains, locus YLR262C, strain YPT6 (second series), active compounds read low",0.838 (active)
same,normalized growth,"S. cerevisiae deletion strains, locus YLR262C, strain YPT6, active compounds read low",0.931
same,normalized growth,"S. cerevisiae deletion strains, locus YLR268W, strain sec22, active compounds read low",0.96
same,normalized growth,"S. cerevisiae deletion strains, locus YLR320W, strain mms22, active compounds read low",0.924
same,normalized growth,"S. cerevisiae deletion strains, locus YLR330W, strain CHS5, active compounds read low",0.977
same,normalized growth,"S. cerevisiae deletion strains, locus YLR342W, strain FKS1 (second series), active compounds read low",0.875
same,normalized growth,"S. cerevisiae deletion strains, locus YLR342W, strain FKS1, active compounds read low",0.948
same,normalized growth,"S. cerevisiae deletion strains, locus YLR357W, strain rsc2, active compounds read low",1.02
same,normalized growth,"S. cerevisiae deletion strains, locus YLR370C, strain arc18, active compounds read low",0.99
same,normalized growth,"S. cerevisiae deletion strains, locus YLR371W, strain rom2, active compounds read low",0.974
same,normalized growth,"S. cerevisiae deletion strains, locus YLR384C, strain iki3, active compounds read low",0.99
same,normalized growth,"S. cerevisiae deletion strains, locus YLR418C, strain cdc73, active compounds read low",0.978
same,normalized growth,"S. cerevisiae deletion strains, locus YML016C, strain PPZ1, active compounds read low",0.992
same,normalized growth,"S. cerevisiae deletion strains, locus YML032C, strain rad52, active compounds read low",0.982
same,normalized growth,"S. cerevisiae deletion strains, locus YML120C, strain ndi1, active compounds read low",0.983
same,normalized growth,"S. cerevisiae deletion strains, locus YML124C, strain tub3, active compounds read low",0.975
same,normalized growth,"S. cerevisiae deletion strains, locus YMR058W, strain fet3, active compounds read low",0.992
same,normalized growth,"S. cerevisiae deletion strains, locus YMR078C, strain ctf18, active compounds read low",0.979
same,normalized growth,"S. cerevisiae deletion strains, locus YMR125W, strain sto1, active compounds read low",0.969
same,normalized growth,"S. cerevisiae deletion strains, locus YMR129W, active compounds read low",0.98
same,normalized growth,"S. cerevisiae deletion strains, locus YMR205C, strain PFK2, active compounds read low",0.949
same,normalized growth,"S. cerevisiae deletion strains, locus YMR223W, strain ubp8, active compounds read low",0.975
same,normalized growth,"S. cerevisiae deletion strains, locus YMR231W, strain pep5, active compounds read low",0.996
same,normalized growth,"S. cerevisiae deletion strains, locus YMR263W, strain SAP30, active compounds read low",0.977
same,normalized growth,"S. cerevisiae deletion strains, locus YMR307W, strain GAS1, active compounds read low",0.713
same,normalized growth,"S. cerevisiae deletion strains, locus YNL067W, strain RPL9B, active compounds read low",0.979
same,normalized growth,"S. cerevisiae deletion strains, locus YNL071W, strain lat1, active compounds read low",0.944
same,normalized growth,"S. cerevisiae deletion strains, locus YNL128W, strain TEP1, active compounds read low",0.98
same,normalized growth,"S. cerevisiae deletion strains, locus YNL153C, strain GIM3, active compounds read low",0.998
same,normalized growth,"S. cerevisiae deletion strains, locus YNL183C, strain NPR1, active compounds read low",0.911
same,normalized growth,"S. cerevisiae deletion strains, locus YNL209W, strain ssb2, active compounds read low",0.99
same,normalized growth,"S. cerevisiae deletion strains, locus YNL233W, strain BNI4, active compounds read low",0.994
same,normalized growth,"S. cerevisiae deletion strains, locus YNL248C, strain rpa49, active compounds read low",0.987
same,normalized growth,"S. cerevisiae deletion strains, locus YNL250W, strain rad50, active compounds read low",0.961
same,normalized growth,"S. cerevisiae deletion strains, locus YNL271C, strain bni1, active compounds read low",0.978
same,normalized growth,"S. cerevisiae deletion strains, locus YNL298W, strain CLA4, active compounds read low",0.966
same,normalized growth,"S. cerevisiae deletion strains, locus YNL307C, strain MCK1, active compounds read low",0.952
same,normalized growth,"S. cerevisiae deletion strains, locus YNL322C, strain KRE1 (second series), active compounds read low",0.981
same,normalized growth,"S. cerevisiae deletion strains, locus YNL322C, strain KRE1, active compounds read low",0.978
same,normalized growth,"S. cerevisiae deletion strains, locus YNR049C, strain mso1, active compounds read low",0.976
same,normalized growth,"S. cerevisiae deletion strains, locus YNR052C, strain pop2, active compounds read low",0.971
same,normalized growth,"S. cerevisiae deletion strains, locus YOL006C, strain TOP1, active compounds read low",0.94
same,normalized growth,"S. cerevisiae deletion strains, locus YOL012C, strain htz1",0.914
same,normalized growth,"S. cerevisiae deletion strains, locus YOL147C, strain pex11, active compounds read low",0.976
same,normalized growth,"S. cerevisiae deletion strains, locus YOR001W, strain rrp6, active compounds read low",0.979
same,normalized growth,"S. cerevisiae deletion strains, locus YOR061W, strain CKA2, active compounds read low",0.984
same,normalized growth,"S. cerevisiae deletion strains, locus YOR069W, strain VPS5, active compounds read low",0.977
same,normalized growth,"S. cerevisiae deletion strains, locus YOR070C, strain gyp1, active compounds read low",0.983
same,normalized growth,"S. cerevisiae deletion strains, locus YOR080W, strain dia2, active compounds read low",0.99
same,normalized growth,"S. cerevisiae deletion strains, locus YOR083W, strain WHI5, active compounds read low",0.98
same,normalized growth,"S. cerevisiae deletion strains, locus YOR106W, strain vam3, active compounds read low",0.916
same,normalized growth,"S. cerevisiae deletion strains, locus YOR136W, strain idh2, active compounds read low",0.988
same,normalized growth,"S. cerevisiae deletion strains, locus YOR144C, strain elg1, active compounds read low",0.973
same,normalized growth,"S. cerevisiae deletion strains, locus YOR184W, strain ser1, active compounds read low",0.943
same,normalized growth,"S. cerevisiae deletion strains, locus YOR231W, strain MKK1, active compounds read low",0.945
same,normalized growth,"S. cerevisiae deletion strains, locus YOR265W, strain rbl2, active compounds read low",0.986
same,normalized growth,"S. cerevisiae deletion strains, locus YOR270C, strain vph1, active compounds read low",0.846
same,normalized growth,"S. cerevisiae deletion strains, locus YOR290C, strain snf2, active compounds read low",0.975
same,normalized growth,"S. cerevisiae deletion strains, locus YOR316C, strain cot1, active compounds read low",0.977
same,normalized growth,"S. cerevisiae deletion strains, locus YPL055C, strain LGE1, active compounds read low",0.967
same,normalized growth,"S. cerevisiae deletion strains, locus YPL078C, strain atp4, active compounds read low",0.98
same,normalized growth,"S. cerevisiae deletion strains, locus YPL106C, strain sse1, active compounds read low",1.02
same,normalized growth,"S. cerevisiae deletion strains, locus YPL240C, strain hsp82, active compounds read low",0.969
same,normalized growth,"S. cerevisiae deletion strains, locus YPL241C, strain CIN2, active compounds read low",0.976
same,normalized growth,"S. cerevisiae deletion strains, locus YPL256C, strain CLN2, active compounds read low",0.973
same,normalized growth,"S. cerevisiae deletion strains, locus YPR119W, strain clb2, active compounds read low",0.974
same,normalized growth,"S. cerevisiae deletion strains, locus YPR141C, strain kar3, active compounds read low",0.978
same,normalized growth,"S. cerevisiae deletion strains, locus YPR163C, strain tif3, active compounds read low",0.97
same,normalized growth,"S. cerevisiae deletion strains, locus YPR167C, strain met16, active compounds read low",0.984
same,normalized growth,"S. cerevisiae deletion strains, strain wtn01, active compounds read low",0.965
same,normalized growth,"S. cerevisiae strains, strain wild type, active compounds read low",0.987
